# Bioassay records (PubChem)
# mHTT-CaM PPI inh: mHTT-calmodulin interaction abrogation; P42858; AlphaScreen His-mHTT/GST-CaM binding, luminescence; inhibition, % at 15 µM; hit rate 3.6% among 190,000;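 also: 0% = both proteins with DMSO and 100% = one protein alone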
# Pf apPOL block: Pf-apPOL DNA polymerase inhibition. Recombinant Pf-apPOL, molecular beacon fluorescence, 1.5 h. inhibition, % at 10 µM. hit rate 0.25% among 210,000. AID 1794808
# Numbers without * were called inactive; i = inactive; . = not tested or not shown. This is a sample that favours compounds with a hit; in the whole collection about 3.6% have one here. Rule as the data show it: active = inhibition above about 50%; inactive = the rest.
SMILES,mHTT-CaM PPI inh,Pf apPOL block
CCOc1ccccc1C1C(C#N)=C(N)OC2=C1C(=O)CCC2 (configuration not stated),-7,7
COc1ccc(OC)c(-c2cc(C(=O)NCC#CCN3CCc4ccccc4C3)[nH]n2)c1,53*,2
COc1ccccc1C1CC(c2ccc(Br)cc2)=NN1C(=O)c1ccncc1 (configuration not stated),18,-5
COc1ccc(OC)c(NC(NC(=O)c2ccco2)C(=O)c2ccc(Cl)cc2)c1 (configuration not stated),67*,-6
O=C(Cn1ccc2c(=O)[nH]ccc21)Nc1ccc(Cl)cc1,15,46
Cc1c(CCC#N)c(NCCCN(C)C)n2c(nc3ccccc32)c1C#N,-5,-1
Fc1ccccc1-c1nc(-c2cccc(-c3ccn[nH]3)c2)no1,9,2
Cc1c(C(=O)Nc2c3c(nn2-c2ccc([N+](=O)[O-])cc2)CSC3)cccc1[N+](=O)[O-],3,-6
CS(=O)(=O)Nc1ccc(C(N)=NOC(=O)c2cccs2)cc1,.,-8
CCN1CCn2cc(C(=O)N3CCN(c4ccc(Cl)cc4)CC3)nc2C1,44,-6
CCN1C=C(Cc2ccccc2C)C2=C(C1)C(c1ccccc1C)C(C#N)=C(N)O2 (configuration not stated),64*,-5
CCc1ccc(NS(=O)(=O)c2cc(OC)ccc2OC)cc1,-1,1
Oc1ccc(Cl)cc1C1=NNC(c2ccc(Br)cc2)C1 (configuration not stated),75*,-1
Cc1cccc(NC(c2cccc(O)c2)c2ccc3ccc(C)nc3c2O)n1 (configuration not stated),89*,-12
COc1ccc(OC)c(NC(=O)N2CCCC2c2ccccc2C)c1 (configuration not stated),19,-4
CC1=NN(C(=O)c2ccccc2Cl)C(O)(c2ccc(Cl)cc2)C1 (configuration not stated),15,-6
O=C1OCCN1C(=O)[C@H]1[C@H](c2ccc([N+](=O)[O-])cc2)C(c2ccccc2)=NN1c1ccccc1,47,-1
COc1ccc(C2CC(c3ccc(C)cc3)Nc3nnnn32)cc1 (configuration not stated),3,1
CSc1nnc(-c2ccco2)c(-c2ccco2)n1,31,-5
O=C(CSc1nccn1-c1cccc(Cl)c1)Nc1ccccc1F,32,4
CCn1ccc2c(ccn2CC(=O)Nc2cccc(Cl)c2C)c1=O,5,-4
CCN1c2cc(C)ccc2-n2cccc2C12CCN(C(=O)c1ccccc1OC)CC2,9,-4
O=C(NCc1ccc(F)cc1)c1ccc(-c2ccsc2)nc1,-4,-2
Cc1ccccc1OCC(=O)N1CCCC1c1nc(-c2cccc(Cl)c2)no1 (configuration not stated),45,-5
CCCCc1ccc(/C=C2\C(=O)ON=C2c2ccccc2)s1,10,2
SMILES,mHTT-CaM PPI inh,Pf apPOL block
O=C(CCc1ccccc1)Nc1ccncc1,-8,8
COc1ccc(-c2coc3c4c(ccc3c2=O)OCN(c2cc(Cl)c(OC)cc2OC)C4)cc1,60*,-1
CCC(C(=O)Nc1cccc(C)n1)c1ccccc1 (configuration not stated),-6,-5
Cc1nnc(C)n1/N=C/c1cccn1C,i,.
COc1ccc(/C=C2/SC(N3CCCCC3)=NC2=O)c(OC)c1,16,0
COc1ccc(OC)c(S(=O)(=O)n2nnc3cc(Cl)ccc32)c1,100*,-10
O=c1[nH]c2ccc(Br)cc2c(-c2ccccc2)c1NS(=O)(=O)c1ccccc1,98*,21
CSc1nnc2c(n1)OC(c1ccc(Br)o1)N(C(C)=O)c1ccccc1-2 (configuration not stated),8,5
Cc1cccc(CNC(=O)C2CCN(c3cccc(C)c3C)C2=O)c1 (configuration not stated),1,0
Oc1ccc(Br)cc1C1=NNC(c2cccs2)C1 (configuration not stated),44,1
O=[N+]([O-])c1ccc(Sc2ccsc2)c([N+](=O)[O-])c1,69*,.
Cc1cc(C2CCCN2Cc2cccc(F)c2F)on1 (configuration not stated),-15,0
COc1ccc(OC)c(S(=O)(=O)N2CCC(c3noc(-c4ccccc4)n3)CC2)c1,0,-1
Cc1cccc(Oc2cc(NC(=O)Cn3cnc([N+](=O)[O-])n3)cc([N+](=O)[O-])c2)c1,57*,4
CCCN(CCC)C(=O)CSc1nc2n[nH]c(C)c2c(=N)n1-c1ccc(OCC)cc1,21,-5
COc1ccc(OC)c(Nc2nc(-c3c(C)nc4ncccn34)cs2)c1,82*,-7
Cc1ccnc(NC(c2ccccn2)c2ccc3cccnc3c2O)c1 (configuration not stated),100*,-4
COc1cc(Br)c(S(=O)(=O)N2CCN(c3ccc(C)c(C)c3)CC2)cc1OC,53*,1
CN1/C(=C/c2cccc[n+]2CCO)Sc2ccccc21,8,-1
Cc1c2c(n(Cc3c(F)cccc3F)c1C(=O)NCc1ccccn1)CCCC2,17,-2
Oc1c(Cl)cc(Br)cc1C=Nc1ccc2ncccc2c1,82*,0
N#CC1=C(N)C(C#N)(C#N)C(c2ccc(I)cc2)C=C1C1CC1 (configuration not stated),58*,1
O=C(Cn1cnc([N+](=O)[O-])n1)N1CCc2ccccc2C1,1,3
COc1cccc(C2C3=C(Nc4ncnn42)c2ccccc2OC3c2ccccc2OC)c1 (configuration not stated),64*,-7
O=C(NCCCc1ccccc1)c1ccc2c(c1)NC(=O)C1CCCCN21 (configuration not stated),-2,-4
SMILES,mHTT-CaM PPI inh,Pf apPOL block
COc1ccc(C2C=C(c3ccc(Cl)cc3)Nc3ncnn32)cc1OC (configuration not stated),28,-3
COc1ccc(C2=NN(C(=O)CN3CCC(C)CC3)C(c3ccccc3C)C2)cc1 (configuration not stated),32,-2
Nc1ncnc(Sc2nc3ccccc3[nH]2)c1[N+](=O)[O-],79*,3
CCc1ccc(N2CCN(C(=O)c3cc(OC)cc(OC)c3)C(C)C2=O)cc1 (configuration not stated),2,0
O=C(O)CCCN1C(=O)CC(N2C(=O)C(=CC=Cc3ccccc3)SC2=S)C1=O (configuration not stated),54*,-67
O=C(NC(Nc1cccc([N+](=O)[O-])c1)C(Cl)(Cl)Cl)c1ccccc1[N+](=O)[O-] (configuration not stated),14,-3
COc1ccccc1N1CCN(CCOc2ccc(Cl)cc2)CC1,7,-2
Cc1ccccc1-n1nc(C)c2c1CC(C)(C)CC2=O,-1,-6
COc1ccccc1N1CCN(C(=O)c2nn(-c3ccc(F)cc3)c(=O)cc2OC)CC1,-6,-7
Cn1c2ccc(Br)cc2c2nnc(SCCN3CCOCC3)nc21,80*,-2
COc1ccc(Oc2nc3c(c(=O)n(Cc4ccccc4)c(=O)n3C)n2C)cc1,18,65*
O=C(c1n[nH]c2c1CCCC2)N1CCCC2(C1)Nc1ccccc1NC2=NC1CCCC1 (configuration not stated),92*,-2
CC(=O)N1CCc2[nH]c3ccc(C(=O)NCc4ccc(N5CCN(C)CC5)cc4)cc3c2C1,21,-2
CCCC(=O)N1c2ccccc2-c2nnc(SC)nc2OC1c1cccs1 (configuration not stated),17,-4
O=C(c1cccc(Cl)c1)N1CCC(C(=O)N2CCN(Cc3ccccc3)CC2)CC1,10,0
COc1ccccc1CNC(=O)CCC1CCCN(C(=O)Nc2ccc(F)cc2)C1 (configuration not stated),19,-9
CCOC(=O)C1CCC(CNC(=O)N2CC3CCCN3c3ccccc32)CC1 (configuration not stated),66*,-2
COc1ccc(S(=O)(=O)N2CCCC2C(=O)NCCc2csc(C)n2)cc1 (configuration not stated),-3,-5
O=[N+]([O-])c1ccc(N2CCN(c3ccccc3)CC2)c2ncccc12,15,-8
